HCV inh – qHTS Assay for Inhibitors of Hepatitis C Virus (HCV); Huh7.5.1 HCVcc-Cre infection, luciferase reporter, 44 h; Potency, µM (highest dose often 41.8 µM), usual class: inhibitors; 340,000 tested, 3.4% active; AID 651820, 2012
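Infectious HCVcc-Cre (~0.5 moi) was added to cells just after compound, with cells seeded 4 h earlier at 1,000 per well. Luciferase activity after 44 h culture reported infection; substrate was incubated 15 min at room temperature before reading.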
MARV entry inh – qHTS for inhibitors of binding or entry into cells for Marburg Virus. Marburg virus pseudotyped entry inhibition, cell reporter. Potency, µM (titrated, usually from 37.8 µM), most hits filed as inhibitors. 300,000 tested, 1.8% active. AID 540276, 2011; calls by dose curve; tested in HEK293 cells
Pf growth 48h – Primary qHTS for delayed death inhibitors of the malarial parasite plastid, 48 hour incubation; P. falciparum luciferase growth in erythrocytes, 48 h; Potency, µM (series often up to 28.7 µM), usual class: inhibitors; AID 504832, 2011; 310,000 tested, 5.9% active
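Erythrocytes infected with P. falciparum carrying an integrated firefly luciferase reporter (2% hematocrit, 0.1% parasitemia final) were exposed to compounds in RPMI 1640 with 0.5% Albumax at 37 C, 5% CO2. Growth inhibition was scored as reduced luminescence.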
HCMV antiviral – qHTS Assay for inhibitors of the human cytomegalovirus (HCMV); AID 1259415, 2018; 410,000 tested, 4.5% active; activity change, negative = inhibition, % at 57.5 µM; HFF cells, HCMV-luciferase reporter, 72 h; hits give low values; in the data active = activity change below about -60%; inconclusive = no clear call, values can overlap the other calls; inactive = above about -39%
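HFF cells seeded 16 h at 37C, treated with compounds, infected with luciferase-reporter HCMV at MOI 1 PFU/cell; luciferase read at 72 h post infection, normalized to buffer-only and Salinomycin controls.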
Pf growth 96h – Primary qHTS for delayed death inhibitors of the malarial parasite plastid, 96 hour incubation | P. falciparum luciferase reporter growth, 96 h | Potency, µM (highest dose often 28.7 µM), most hits filed as inhibitors | 320,000 tested, 6.9% active | AID 504834, 2011
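P. falciparum expressing integrated firefly luciferase grown in erythrocytes (2% hematocrit, 0.05% parasitemia final) with compounds for 96 hours at 37 C, 5% CO2. Growth inhibition read as loss of luminescence after adding luciferase detection reagent.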
Lassa entry inh – qHTS for Inhibitors of binding or entry into cells for Lassa Virus; Lassa virus pseudotype entry inhibition, cell reporter; Potency, µM (top dose mostly 37.9 µM), usual class: inhibitors; 300,000 tested, 1.2% active; AID 540256, 2011; calls by dose curve; tested in HEK293 cells; note: nearly all actives have a fitted effect of over 50% in size
Of the large screens only hits and unclear results are named; the others gave an inactive call. Shown are actives, neighbours in structure and some others; about 14% of the full set was active somewhere. Unless noted, calls come from the whole dose curve; as a rule, active = well fitted inhibition curve with a large enough effect; inconclusive = small, poorly fitted or top-dose-only effect, or another doubt; inactive = no such curve, though single readings can be large or run the other way.

Cc1ccc(C(=O)Nc2ccc(N3CCOCC3)cc2)cc1S(=O)(=O)N1CCCCC1	HCV inh inconclusive (no result: MARV entry inh, Lassa entry inh)
Cc1ccccc1C(=O)N1CCN(C(c2ccccc2)c2ccccc2)CC1	HCV inh inconclusive, Pf growth 48h 10.4µM, Pf growth 96h 5.86µM (no result: MARV entry inh, Lassa entry inh)
O=C1C(n2ccc3ccccc32)c2cc(OC(F)(F)F)ccc2N1Cc1ccc(C(F)(F)F)cc1 (stereo not drawn)	HCMV antiviral -89 (no result: HCV inh, MARV entry inh, Pf growth 48h, Pf growth 96h, Lassa entry inh)
COc1ccc(NC(=O)C2CCC(C(C)(C)C)CC2)cc1S(=O)(=O)N1CCCCC1 (stereo not drawn)	MARV entry inh 11µM, HCMV antiviral -86, Lassa entry inh inconclusive
O=C1CC(N(CCc2ccccc2)C(=S)Nc2ccccc2)C(=O)N1c1ccccc1 (stereo not drawn)	MARV entry inh inconclusive, Pf growth 48h inconclusive, Pf growth 96h 3.3µM, Lassa entry inh inconclusive
CC(Sc1ncccn1)C(=O)NC1(C#N)CCCCC1 (stereo not drawn)	none
COc1ccc(/C=C/C(=O)Nc2ccc3nc4n(c(=O)c3c2)CCCC4)cc1	HCV inh inconclusive, Pf growth 48h inconclusive (no result: MARV entry inh, Lassa entry inh)
O=C(c1cc(-c2cccc(O)c2)on1)N1CCN(C(c2ccccc2)c2ccccc2)CC1	HCV inh inconclusive, Pf growth 48h 1.85µM, Pf growth 96h inconclusive (no result: MARV entry inh, Lassa entry inh)
Cc1ccc2c(c1)c1c(n2CC(O)Cn2c(C)nc3ccccc32)CCCC1 (stereo not drawn)	none (no result: MARV entry inh, Pf growth 48h, Lassa entry inh)
Cc1nn(Cc2ccccc2)c2sc(C(=O)NCc3cccnc3)cc12	HCV inh 7.9µM, Pf growth 48h inconclusive, Pf growth 96h inconclusive, Lassa entry inh inconclusive
COc1ccc(N2C(=O)CS(=O)(=O)C23C(=O)N(Cc2c(F)cccc2Cl)c2ccccc23)cc1 (stereo not drawn)	Lassa entry inh inconclusive (no result: HCV inh, MARV entry inh, Pf growth 48h, Pf growth 96h)
O=S(=O)(c1ccccc1)N1N=C(c2ccccc2)CC1c1ccccc1 (stereo not drawn)	MARV entry inh inconclusive, Pf growth 48h inconclusive, HCMV antiviral -73.7, Pf growth 96h inconclusive
CC(C)(C)CC(C)(C)c1ccc(OCC(=O)Nc2ccc(S(=O)(=O)Nc3ncccn3)cc2)cc1	none (no result: HCV inh, MARV entry inh, Pf growth 48h, Pf growth 96h)
CCOc1ccc(NC(=S)N(Cc2ccc(N(C)C)cc2)Cc2ccco2)cc1	Pf growth 48h inconclusive, Lassa entry inh inconclusive
O=C(c1ccccc1F)N1CCN(c2ccccc2)CC1	none
COc1ccc(OC)c(S(=O)(=O)N2CCC(C(=O)Nc3cccc(C)c3)CC2)c1	HCMV antiviral -61, Pf growth 96h inconclusive (no result: Pf growth 48h)
COc1ccccc1CNC(=O)c1ccc(N2CCCC2)c(NC(=O)NCCC(C)C)c1	none (no result: HCV inh, MARV entry inh, Pf growth 48h, Pf growth 96h)
Cc1cc(=O)n2c3ccccc3n(CC(O)CN3CCCCC3)c2c1C#N (stereo not drawn)	HCV inh inconclusive, MARV entry inh inconclusive, HCMV antiviral -87.3, Pf growth 96h inconclusive
Nc1nc(Nc2ccccc2)nc(C(F)(F)F)n1	Pf growth 96h 7.4µM
O=c1[nH]c2cc3c(cc2cc1C(c1nnnn1Cc1ccccc1)N1CCCc2ccccc21)OCO3 (stereo not drawn)	MARV entry inh inconclusive, HCMV antiviral -85
CCC(=O)N1CCc2cc(S(=O)(=O)N(CC)c3cccc(C)c3)ccc21	Pf growth 96h inconclusive, Lassa entry inh inconclusive
CC(NC(=S)Nc1ccc(Cl)cc1)C(c1ccccc1)N1CCOCC1 (stereo not drawn)	Pf growth 48h inconclusive, Pf growth 96h 10µM
COc1cc2c(=O)n(-c3ccc(C)cc3)c(=O)n(CC(=O)c3ccc4c(c3)OCO4)c2cc1OC	Pf growth 48h 11.7µM, HCMV antiviral inconclusive
CC(C)(C)NC(=O)C1CCC(CNc2c(N3CCCCC3)c(=O)c2=O)CC1 (stereo not drawn)	none
Nc1cccc(C(=O)OCC(=O)NC2CCCc3ccccc32)c1 (stereo not drawn)	Pf growth 48h 11.7µM (no result: MARV entry inh, Lassa entry inh)
O=C1CSC(c2cn(-c3ccccc3)nc2-c2cccs2)N1Cc1ccccc1 (stereo not drawn)	none (no result: HCV inh, Pf growth 48h, Lassa entry inh)
Cn1ncc2c(Nc3ccc(-c4ccccc4)cc3)ncnc21	HCV inh inconclusive, MARV entry inh 2.9µM, HCMV antiviral inconclusive, Pf growth 96h inconclusive, Lassa entry inh 3.7µM
COc1ccc(Cl)cc1C(=O)Nc1ccccc1N1CCN(C)CC1	HCV inh inconclusive, MARV entry inh inconclusive, Pf growth 48h inconclusive
COc1ccc(C(=O)Nc2ccc(NC(=O)c3ccccc3)cc2)cc1S(=O)(=O)N1CCOCC1	HCV inh inconclusive, MARV entry inh inconclusive, HCMV antiviral inconclusive (no result: Lassa entry inh)
